About 14,000 (4.5%) of roughly 310,000 compounds showed an effect of 50% or more. The effect is printed as a negative number. For the sample, strong results were picked, then their nearest neighbours and some compounds at random.
What follows are compounds tested against human ether-à-go-go-related gene (hERG) potassium channel (human, UniProt Q12809) (assay: primary screen, population patch clamp on CHO cells stably expressing hERG; higher = less effect of the substance).
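Also: peak tail current of the secondary pulse compared with the same well before compound.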

Chain of human ether-à-go-go-related gene (hERG) potassium channel (Q12809 whole entry, looked up): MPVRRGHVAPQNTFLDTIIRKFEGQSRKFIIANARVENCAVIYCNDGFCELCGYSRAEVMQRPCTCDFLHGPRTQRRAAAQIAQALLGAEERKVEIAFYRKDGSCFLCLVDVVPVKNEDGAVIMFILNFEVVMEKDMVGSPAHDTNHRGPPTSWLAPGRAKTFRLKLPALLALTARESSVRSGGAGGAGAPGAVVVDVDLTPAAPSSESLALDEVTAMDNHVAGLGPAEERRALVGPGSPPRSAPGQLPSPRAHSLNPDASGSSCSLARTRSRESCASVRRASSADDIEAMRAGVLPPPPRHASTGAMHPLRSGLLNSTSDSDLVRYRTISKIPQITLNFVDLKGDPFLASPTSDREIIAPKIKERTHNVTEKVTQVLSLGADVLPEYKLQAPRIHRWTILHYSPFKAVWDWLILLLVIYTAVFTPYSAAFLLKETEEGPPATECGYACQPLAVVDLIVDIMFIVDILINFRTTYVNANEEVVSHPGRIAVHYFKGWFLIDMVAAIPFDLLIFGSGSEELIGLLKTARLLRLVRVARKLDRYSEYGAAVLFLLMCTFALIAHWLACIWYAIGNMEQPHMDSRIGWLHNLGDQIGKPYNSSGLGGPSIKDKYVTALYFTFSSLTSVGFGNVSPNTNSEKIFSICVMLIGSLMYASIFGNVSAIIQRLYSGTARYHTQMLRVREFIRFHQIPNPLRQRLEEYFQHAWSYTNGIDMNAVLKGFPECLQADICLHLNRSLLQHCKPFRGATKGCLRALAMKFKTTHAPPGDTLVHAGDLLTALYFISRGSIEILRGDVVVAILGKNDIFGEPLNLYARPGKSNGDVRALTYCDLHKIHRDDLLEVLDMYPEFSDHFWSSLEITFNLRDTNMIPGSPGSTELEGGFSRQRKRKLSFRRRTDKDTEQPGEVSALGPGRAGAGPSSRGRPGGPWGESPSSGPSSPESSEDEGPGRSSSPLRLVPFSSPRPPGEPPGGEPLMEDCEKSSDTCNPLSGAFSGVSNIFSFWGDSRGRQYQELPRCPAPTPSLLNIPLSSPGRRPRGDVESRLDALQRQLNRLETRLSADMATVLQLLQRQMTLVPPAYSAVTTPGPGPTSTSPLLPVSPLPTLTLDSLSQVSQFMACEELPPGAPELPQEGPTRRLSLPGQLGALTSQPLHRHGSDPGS

Q: Which “hERG current change (%, negative = inhibition) at 10uM” value does the source give for Cc1ccc(-c2cn(S(=O)(=O)c3cccc([N+](=O)[O-])c3)nc2N)cc1 here?
A: 15.3%

Q: O=C(NCC(=O)N(c1ccccc1)C(C(=O)NC1CCCCC1)c1ccncc1)c1ccco1 (centres unmarked) was tested. Which “hERG current change (%, negative = inhibition) at 10uM” value did it give?
A: 5.92%

Q: How did the “hERG current change (%, negative = inhibition) at 10uM” value turn out when CC(=O)NC1(C(F)(F)F)N=C2SCCN2C1=O (centres unmarked) was run?
A: 7.4%

Q: Cc1ccc2sc(N(CCCN(C)C)C(=O)CCS(=O)(=O)c3ccccc3)nc2c1C was tested. Which “hERG current change (%, negative = inhibition) at 10uM” value did it give?
A: -6.04%

Q: Which “hERG current change (%, negative = inhibition) at 10uM” value does the source give for O=C(Nc1ccc(S(=O)(=O)C(F)F)cc1)c1ccc2c(=O)n3c(nc2c1)CCC3 here?
A: 24.1%

Q: CC(Nc1ccccc1)c1cccnc1 (centres unmarked) was tested. Which “hERG current change (%, negative = inhibition) at 10uM” value did it give?
A: -49.1%

Q: Which “hERG current change (%, negative = inhibition) at 10uM” value does the source give for CCC(C)(C(=O)NC1CCCCC1)N(CC1CCCO1)C(=O)c1ccccn1 (centres unmarked) here?
A: -63.3%

Q: For O=C(CN(Cc1ccc(Br)cc1)S(=O)(=O)c1ccccc1)NCC1CCCO1 (centres unmarked), which “hERG current change (%, negative = inhibition) at 10uM” value is on record?
A: -6.72%

Q: How did the “hERG current change (%, negative = inhibition) at 10uM” value turn out when CCc1ccc(NC(=O)Cn2nc(C)n3cccc3c2=O)cc1 was run?
A: 15%

Q: CC(=O)Nc1ccc(CN2CCN(CC(C)C)C(CCO)C2)cc1 (centres unmarked) was tested. Which “hERG current change (%, negative = inhibition) at 10uM” value did it give?
A: 2.2%

Q: For N#Cc1cc(F)c(N2CCNCC2)cc1Cl, which “hERG current change (%, negative = inhibition) at 10uM” value is on record?
A: 3.42%

Q: For CCc1nc(SCc2ccc(Cl)cc2)n[nH]1, which “hERG current change (%, negative = inhibition) at 10uM” value is on record?
A: 12%

Q: With O=C1N(Cc2cccc(Cl)c2)C[C@@H]2C[C@@H](c3ccsc3)N3CCC[C@@]123 as the compound, how does the “hERG current change (%, negative = inhibition) at 10uM” value read?
A: -60.1%

Q: For CCS(=O)(=O)Nc1cccc(C(=C2CCCCC2)c2cnc[nH]2)c1, which “hERG current change (%, negative = inhibition) at 10uM” value is on record?
A: -30.2%

Q: How did the “hERG current change (%, negative = inhibition) at 10uM” value turn out when CC(C)CCn1c(CN2CCN(Cc3ccccc3)CC2)nc2c1c(=O)[nH]c(=O)n2C was run?
A: -17.6%

Q: With O=C(O)C(=O)O.O=C(c1ccccc1)N1CCN(C2CCCCC2)CC1 as the compound, how does the “hERG current change (%, negative = inhibition) at 10uM” value read?
A: -31.9%

Q: Which “hERG current change (%, negative = inhibition) at 10uM” value does the source give for CCOC(=O)c1cc(-c2ccc(N3CCOCC3)cc2)nn1-c1ccccc1 here?
A: -48.9%

Q: How did the “hERG current change (%, negative = inhibition) at 10uM” value turn out when CCCCn1nnc(NC(=O)c2ccc(-c3ccccc3[N+](=O)[O-])o2)n1 was run?
A: -14.2%

Q: How did the “hERG current change (%, negative = inhibition) at 10uM” value turn out when S=c1[nH]nc(Cc2sc(-c3ccccc3)nc2-c2ccccc2)o1 was run?
A: 21.6%

Q: For Cc1ccc(OP(=O)(O)Oc2ccc(C)cc2)cc1, which “hERG current change (%, negative = inhibition) at 10uM” value is on record?
A: 2.09%

Q: Which “hERG current change (%, negative = inhibition) at 10uM” value does the source give for O=[N+]([O-])c1cc(C(F)(F)F)cc([N+](=O)[O-])c1NCCCNc1ccc([N+](=O)[O-])c2cccnc12 here?
A: 14.4%

Q: With O=C(O)C1=C[C@@H](c2ccc(Br)cc2)C[C@@H](OCc2ccc(CO)cc2)O1 as the compound, how does the “hERG current change (%, negative = inhibition) at 10uM” value read?
A: 18.2%

Q: CCOCCCNC(=S)NC1CC2CCC(C1)N2Cc1ccccc1 (centres unmarked) was tested. Which “hERG current change (%, negative = inhibition) at 10uM” value did it give?
A: -23%

Q: Which “hERG current change (%, negative = inhibition) at 10uM” value does the source give for CN1CCCN(Cc2nc(-c3ccc(Cl)cc3)no2)CC1 here?
A: -72.6%

Q: Which “hERG current change (%, negative = inhibition) at 10uM” value does the source give for COc1ccc(-c2cc(C(=O)Nc3ccccc3O)c3ccccc3n2)cc1 here?
A: 13.1%

Q: Cc1c(CN2CCC(CO)(CCOc3ccccc3)CC2)[nH]c2c(Cl)cccc12 was tested. Which “hERG current change (%, negative = inhibition) at 10uM” value did it give?
A: -60.5%

Q: For CCCC(=O)NC(=S)Nc1sc2c(c1C(N)=O)CCC2, which “hERG current change (%, negative = inhibition) at 10uM” value is on record?
A: 11.7%

Q: How did the “hERG current change (%, negative = inhibition) at 10uM” value turn out when O=C(Nc1nc2ccc(SC(F)F)cc2s1)c1ccc(NS(=O)(=O)c2ccc(F)c(F)c2)cc1 was run?
A: -8.03%

Q: With CCOC(=O)C1CCCN(c2c(C(=O)c3ccccc3)cnc3ccccc23)C1 (centres unmarked) as the compound, how does the “hERG current change (%, negative = inhibition) at 10uM” value read?
A: -26.5%

Q: Which “hERG current change (%, negative = inhibition) at 10uM” value does the source give for COc1ccccc1CNC(=O)C1(C)Oc2cccnc2NC1=O (centres unmarked) here?
A: 9.69%

Q: Which “hERG current change (%, negative = inhibition) at 10uM” value does the source give for CC(C)n1c(SCc2cc(=O)[nH]c3ccccc23)nc2c1c(=O)n(C)c(=O)n2C here?
A: -7.13%

Q: CN(CC(=O)Nc1cccc(F)c1)C(=O)c1ccccc1CCc1ccccc1 was tested. Which “hERG current change (%, negative = inhibition) at 10uM” value did it give?
A: 3.08%

Q: Which “hERG current change (%, negative = inhibition) at 10uM” value does the source give for CCOC(=O)N1CCN(C(=O)c2ccc(OC(C)=O)cc2)CC1 here?
A: 16%

Q: With COCCn1c(SCC(=O)N2CC(=O)Nc3ccccc32)nc2ccccc2c1=O as the compound, how does the “hERG current change (%, negative = inhibition) at 10uM” value read?
A: -26.9%

Q: For COc1cc(NC(=O)CN2C(=O)NC3(CCOc4ccccc43)C2=O)cc(OC)c1 (centres unmarked), which “hERG current change (%, negative = inhibition) at 10uM” value is on record?
A: -3.2%

Q: For CCO[C@@H]1OC(C(=O)NCc2nc3ccccc3[nH]2)=C[C@H](c2ccc(C(F)(F)F)cc2)[C@H]1CCCO, which “hERG current change (%, negative = inhibition) at 10uM” value is on record?
A: -3.34%

Q: With O=C(CN1CCN(c2ccc([N+](=O)[O-])cc2Cl)CC1)N1CCOCC1 as the compound, how does the “hERG current change (%, negative = inhibition) at 10uM” value read?
A: -45.2%

Q: With Cc1cc(C(=O)N2CCN(c3ccc(F)cc3)CC2)on1 as the compound, how does the “hERG current change (%, negative = inhibition) at 10uM” value read?
A: -14.5%

Q: With COc1ccc(F)cc1C(=O)C1CCCN(Cc2ccc(O)cc2)C1 (centres unmarked) as the compound, how does the “hERG current change (%, negative = inhibition) at 10uM” value read?
A: -52%

Q: Cc1occc1C(=O)NNC1=CC(=O)CC(C)(C)C1 was tested. Which “hERG current change (%, negative = inhibition) at 10uM” value did it give?
A: 13.3%

Q: With CCN1CCc2c(OCC(=O)Nc3ccc4c(c3)OCCO4)cccc2C1=O as the compound, how does the “hERG current change (%, negative = inhibition) at 10uM” value read?
A: 5.28%

Q: How did the “hERG current change (%, negative = inhibition) at 10uM” value turn out when O=C(c1cccs1)N1CCN(c2ccc([N+](=O)[O-])cc2F)CC1 was run?
A: -56.8%

Q: CC(C)Cc1nnc(NC(=O)c2cc([N+](=O)[O-])ccc2N2CCOCC2)s1 was tested. Which “hERG current change (%, negative = inhibition) at 10uM” value did it give?
A: -51.4%

Q: With OC(CNCC1CCCCC1)COc1ccccc1 (centres unmarked) as the compound, how does the “hERG current change (%, negative = inhibition) at 10uM” value read?
A: -0.428%

Q: COc1cc(O)c(C(CC(=O)N2CCCC2)c2ccc3c(c2)OCO3)c(OC)c1 (centres unmarked) was tested. Which “hERG current change (%, negative = inhibition) at 10uM” value did it give?
A: 6.4%

Q: For CC1(C)CC(NC(=O)COc2ccc3ccccc3c2)CC(C)(C)N1, which “hERG current change (%, negative = inhibition) at 10uM” value is on record?
A: -12.6%

Q: With COc1ccc(C2CC(c3ccc(Cl)cc3)=NN2C(C)=O)cc1 (centres unmarked) as the compound, how does the “hERG current change (%, negative = inhibition) at 10uM” value read?
A: -23.5%

Q: How did the “hERG current change (%, negative = inhibition) at 10uM” value turn out when O=C(NC1CCS(=O)(=O)C1)/C(=C\c1ccc(F)cc1)NC(=O)c1ccccc1 (centres unmarked) was run?
A: -34.7%

Q: Which “hERG current change (%, negative = inhibition) at 10uM” value does the source give for Cc1cc(N2CCN(C/C=C/c3ccccc3)CC2)n2ncnc2n1 here?
A: -71.5%

Q: For O=C(CCC(=O)c1ccc(F)cc1)OCc1nnc(-c2ccc([N+](=O)[O-])cc2)o1, which “hERG current change (%, negative = inhibition) at 10uM” value is on record?
A: -47%

Q: Cn1c(OCc2cccnc2)nc2c1c(=O)n(Cc1ccc(Cl)cc1)c(=O)n2C was tested. Which “hERG current change (%, negative = inhibition) at 10uM” value did it give?
A: -51.1%

Q: Which “hERG current change (%, negative = inhibition) at 10uM” value does the source give for Cc1cc(NCCCn2ccnc2)n2ncc(-c3ccccc3)c2n1 here?
A: -67.6%

Q: How did the “hERG current change (%, negative = inhibition) at 10uM” value turn out when CCOc1cc(NS(C)(=O)=O)c(OCC)cc1NC(=O)c1cccs1 was run?
A: -15.8%

Reference: article PMC4336329 (PLoS ONE, 2015)
